Test [1] concerns XIP peptide (Xip251-270) binding. The test is described as follows: XIP fragment 251-270 binding compounds – biochemical, small-molecule microarray, fluorescence 635/667 nm, 0.1 µg/mL protein, primary screen (AID 1182). The following applies: fluorescent protein binding, 635 nm, higher = more signal, called active from +8 up or from −8 down.
Test [2] concerns XIP peptide (Xip251-270). Put plainly: compounds binding XIP fragment 251-270 – biochemical, small-molecule microarray, fluorescence 635/667 nm, 0.5 µg/mL protein, primary screen (AID 1183). As to conditions: fluorescence 635 nm, higher = more signal.
Test [3] is described as follows: blood-stage malaria parasite viability loss – strain 3D7, DAPI fluorescence, 100 nL, primary screen (AID 1184).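 Also: parasites grown inside human red blood cells in medium with human serum.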 As to conditions: P. falciparum 3D7 growth, 3 d, higher = more signal.
In test [4] the target is Homeobox protein Hox-A13 (Mus musculus) (UniProt Q62424). Put plainly: disruptors of Hoxa13 oligonucleotide interaction – biochemical, fluorescence polarization, labeled oligonucleotide, primary screen (AID 1185). The following applies: Hoxa13:DNA binding, 15 min, higher = more signal, called active from +8 up or from −8 down.
Test [5] is described as follows: blockers of DNA damage checkpoint Chk1 activation – imaging, HeLa, hydroxyurea, phospho-Chk1 antibody, percent positive cells, primary screen (AID 1186). The following applies: hydroxyurea-induced phospho-Chk1 immunofluorescence imaging, higher = more signal.
The nature of test [6]: blockers of DNA damage checkpoint Chk1 activation – imaging, HeLa, hydroxyurea, phospho-Chk1 nuclear intensity, primary screen (AID 1187). As to conditions: hydroxyurea-induced phospho-Chk1 immunofluorescence imaging, higher = more signal.

Here are results for 27 compounds from PubChem BioAssay.

Structures are written as SMILES. Active and inactive are the calls of the source. Unless noted, no rule for the calls is given here.

Homeobox protein Hox-A13 (Mus musculus), sequence (Q62424 whole entry, looked up): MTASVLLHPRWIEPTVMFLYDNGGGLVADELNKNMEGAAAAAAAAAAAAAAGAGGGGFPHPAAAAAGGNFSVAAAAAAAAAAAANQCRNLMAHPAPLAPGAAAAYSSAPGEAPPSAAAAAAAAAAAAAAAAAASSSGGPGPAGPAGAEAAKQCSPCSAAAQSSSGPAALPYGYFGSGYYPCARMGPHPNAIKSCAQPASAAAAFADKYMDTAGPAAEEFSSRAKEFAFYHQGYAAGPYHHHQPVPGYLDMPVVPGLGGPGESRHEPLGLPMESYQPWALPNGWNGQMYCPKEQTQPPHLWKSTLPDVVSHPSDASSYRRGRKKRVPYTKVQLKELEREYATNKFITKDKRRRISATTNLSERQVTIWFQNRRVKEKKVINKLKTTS

Take `CC(C)(C)OC(=O)CC[C@@]1(C(=O)NCc2ccccc2)N=C(c2ccc(OCCCO)cc2)O[C@@H]1c1ccccc1`: the results for the composite z-score in test [1] and in test [2] were 1.59 (inactive) and 0.93, respectively. Besides, the z-score in test [3] was -2.25; in test [4] it was -5.51 (inactive); in test [5], -1.17 (inactive); in test [6], -1.29 (inactive).

For `O=C(NCc1ccccc1)[C@@]1(CCS(=O)(=O)c2ccccc2)COC(c2ccc(OCCCO)cc2)=N1`, the composite z-score is 1.13 (inactive) in test [1] and 0.881 in test [2]. Further, the z-score in test [3] is -2.26; in test [4] it was -4.72 (inactive); in test [5] it was -0.712 (inactive); in test [6] it was -0.464 (inactive).

With `CC1CC/C=C\[C@H]2OC34C=CCN(Cn5nnc6ccccc65)C(=O)[C@H]3N(C(C)CO)C(=O)[C@@H]4C2C(=O)O1` (some centres not stated), the values for the composite z-score in test [1] and in test [2] were 0.205 (inactive) and 0.0783, respectively. Also, the z-score in test [3] was 0.189; in test [4] it was -4.29 (inactive); in test [5], -0.087 (inactive); in test [6], -0.361 (inactive).

As to `COCCCNC(=O)[C@@]1(Sc2ccc(C)cc2)CC(=O)N(Cc2cc(C(F)(F)F)cc(C(F)(F)F)c2)[C@@H]1c1ccc(CO)cc1I`, the results for the composite z-score in test [1] and in test [2] were -0.291 (inactive) and -0.413, respectively. Moreover, the z-score in test [3] was -0.709; in test [4] it was -1.21 (inactive); in test [5], 0.007 (inactive); in test [6] it was 0.283 (inactive).

Turning to `CC(C)(C)OC(=O)CC[C@]1(C(=O)N2CCCCC2)N=C(c2ccc(OCCCO)cc2)O[C@H]1c1ccccc1`, the composite z-score in test [1] is 1.24 (inactive); in test [2], 0.814. Also, the z-score in test [3] was -2.31; in test [4], -4.83 (inactive); in test [5], -0.478 (inactive); in test [6], -0.787 (inactive).

Regarding `O=C1O[C@H](c2ccccc2)[C@H](c2ccccc2)N2[C@H]1[C@@H](C(=O)NC[C@H](O)c1ccccc1)[C@]1(C(=O)Nc3ccc(C#CC4=CCCCC4)cc31)[C@H]2c1ccc(OCCO)cc1`, the values for the composite z-score in test [1] and in test [2] were 1.21 (inactive) and 0.658, respectively. Besides, the z-score was -0.435 in test [3], 3.43 (inactive) in test [4], -0.22 (inactive) in test [5] and -0.301 (inactive) in test [6].

Turning to `Cc1ccc(S[C@]2(C(=O)NCCCN(C)C)CC(=O)N(Cc3ccccc3)[C@@H]2c2ccc(CO)cc2I)cc1`, the composite z-score was 0.066 (inactive) in test [1] and 0.119 in test [2]. In addition, the z-score in test [3] was 0.0943; in test [4], -2.06 (inactive); in test [5], 0.379 (inactive); in test [6], 0.637 (inactive).

Regarding `CN1CCC(CCCO)=CC1C1CC1` (configuration not stated), the composite z-score is -0.289 (inactive) in test [1] and -0.5 in test [2]. Besides, the z-score was -0.548 in test [3], -1.63 (inactive) in test [4], -0.734 (inactive) in test [5] and -0.684 (inactive) in test [6].

As to `CCOC(=O)C1=C[C@@H](c2ccccc2)N(S(=O)(=O)c2ccc(C)cc2)[C@H]1c1ccc(F)cc1`, the composite z-score in test [1] is 0.346 (inactive); in test [2], 0.382. Also, the z-score in test [3] is -2.17; in test [4], -0.178 (inactive); in test [5], 0.0332 (inactive); in test [6], -0.293 (inactive).

On to `CN(C)c1ccc(C(O)C2C=CC3C(=O)NC(=O)C3N2Nc2ccc(Cl)cc2Cl)cc1` (configuration not stated), for which the composite z-score in test [1] was -0.0906 (inactive); in test [2], 0.16. The z-score is -0.599 in test [3], -4.19 (inactive) in test [4], -0.0923 (inactive) in test [5] and 0.0147 (inactive) in test [6].

As for `CC(C)N1CC=CC23O[C@@H]4/C=C\CCCOC(=O)C4[C@H]2C(=O)N(CCCCCO)[C@@H]3C1=O` (some centres not stated), the composite z-score in test [1] was -0.301 (inactive); in test [2], -1.95. In addition, the z-score in test [3] is -0.426; in test [4] it was -4.61 (inactive); in test [5], -0.261 (inactive); in test [6], -0.128 (inactive).

With `CCOC(=O)C[C@H]1[C@H](OC(=O)c2cc3ccccc3oc2=O)[C@@H](NC(=O)C2CCCCC2)c2cc(OCCCO)ccc2N1C(=O)c1ccc2ccccc2n1`, the composite z-score in test [1] is -0.0413 (inactive); in test [2], 0.522. In addition, the z-score was -0.292 in test [3], -4.56 (inactive) in test [4], 0.453 (inactive) in test [5] and 0.333 (inactive) in test [6].

In the case of `O=C1O[C@H](c2ccccc2)[C@H](c2ccccc2)N2[C@H]1[C@@H](C(=O)Nc1nc3ccccc3s1)[C@]1(C(=O)Nc3ccc(C#CC4(O)CCCCCC4)cc31)[C@H]2c1ccc(O)cc1`, the composite z-score in test [1] is 2.76 (inactive); in test [2], 0.844. Besides, the z-score was -0.416 in test [3], -1.04 (inactive) in test [4], 0.313 (inactive) in test [5] and 0.634 (inactive) in test [6].

Take `CC(C)[Si]1(C(C)C)OCc2cc(C3CC3)nc(-c3ccccc3)c21`: the values for the composite z-score in test [1] and in test [2] were 0.119 (inactive) and 0.939, respectively. The z-score in test [3] was -1.16; in test [4] it was -0.631 (inactive); in test [5] it was -0.37 (inactive); in test [6], -0.0248 (inactive).

Consider `CCOC(=O)C1=CC[C@@H](c2ccc(-c3ccc(OCc4ccccc4)cc3)c(OC)c2)N(S(=O)(=O)c2ccc(C)cc2)[C@H]1c1ccccc1`, for which the composite z-score in test [1] is 0.525 (inactive); in test [2], 0.6. Further, the z-score in test [3] was -1.94; in test [4], -0.242 (inactive); in test [5] it was -1.04 (inactive); in test [6] it was -0.995 (inactive).

Take `O=C/C=C/c1ccccc1Cl`: the composite z-score in test [1] is 0.0944 (inactive); in test [2], -0.264. Further, the z-score in test [3] was 0.316; in test [4], -0.26 (inactive); in test [5] it was 0.152 (inactive); in test [6] it was 0.0674 (inactive).

On to `COC(=O)C(CC#Cc1ccc2c(c1)[C@]1(C(=O)N2)[C@H](C(=O)N2CCCCCCC2)[C@H]2C(=O)O[C@H](c3ccccc3)[C@H](c3ccccc3)N2[C@@H]1c1ccc(O)cc1)C(=O)OC`, for which the composite z-score in test [1] is 0.431 (inactive); in test [2], 0.459. Moreover, the z-score in test [3] is -1.39; in test [4] it was 1.11 (inactive); in test [5], -0.197 (inactive); in test [6], -0.109 (inactive).

In the case of `CC[C@@H]1C=C(C(=O)O)[C@H](c2ccccc2)N1S(=O)(=O)c1ccc([N+](=O)[O-])cc1`, the composite z-score in test [1] is -0.0477 (inactive); in test [2] it was 0.729. Further, the z-score in test [3] was -1.01; in test [4], -3.73 (inactive); in test [5], -0.0036 (inactive); in test [6], -0.3 (inactive).

With `COC(=O)C[C@H]1O[C@]2(C(=O)N(C)c3ccccc32)[C@@H](C)[C@@H]1[Si](C)(C)c1ccc(OC)cc1`, the composite z-score in test [1] was -0.539 (inactive); in test [2], 0.414. In addition, the z-score is -2.41 in test [3], -6.13 (inactive) in test [4], 0.463 (inactive) in test [5] and 0.688 (inactive) in test [6].

For `C#C[C@H](O[Si](C#Cc1ccccc1)(C(C)C)C(C)C)c1ccccc1`, the composite z-score was 0.114 (inactive) in test [1] and 0.311 in test [2]. The z-score in test [3] was -1.16; in test [4] it was -1.52 (inactive); in test [5] it was 0.116 (inactive); in test [6], 0.201 (inactive).

As to `O=C1c2ccccc2[C@](Cc2ccccc2I)(C(=O)NCc2ccccc2)[C@H](c2ccc(CO)cc2)N1Cc1ccccc1C(F)(F)F`, the values for the composite z-score in test [1] and in test [2] were 0.696 (inactive) and -1.14, respectively. Also, the z-score is -0.794 in test [3], -1.29 (inactive) in test [4], -0.361 (inactive) in test [5] and -0.331 (inactive) in test [6].

Turning to `Cc1cc(C)c(C(O)C2C=CC3C(=O)N(C)C(=O)C3N2N2CCCCC2)c(C)c1` (configuration not stated), the composite z-score in test [1] was 0.0255 (inactive); in test [2] it was 0.849. The z-score in test [3] was 1.09; in test [4], -3.3 (inactive); in test [5], -0.514 (inactive); in test [6], -0.224 (inactive).

Regarding `O=C1O[C@@H](c2ccccc2)[C@@H](c2ccccc2)N2[C@@H](c3ccc(OCCO)cc3)[C@]3(C(=O)Nc4ccc(C#CCCO)cc43)[C@@H](C(=O)N3CCN(c4ncccn4)CC3)[C@H]12`, the composite z-score in test [1] is 0.42 (inactive); in test [2] it was 0.721. Moreover, the z-score in test [3] is -2.03; in test [4], -0.282 (inactive); in test [5] it was 0.396 (inactive); in test [6], 0.92 (inactive).

As for `C=C(C)[C@@H]1CC=C(C(O)C2C=CC3C(=O)NC(=O)C3N2Nc2ccccn2)CC1` (some centres not stated), the composite z-score in test [1] was 0.745 (inactive); in test [2] it was 0.718. Further, the z-score in test [3] was 0.982; in test [4], -3.65 (inactive); in test [5], 0.129 (inactive); in test [6], -0.126 (inactive).

Regarding `CN(C)CCCC[C@@H]1NC(=O)[C@@H]2C[C@H](C(=O)NCCCCCNC(=O)CS)[C@H](c3ccc(O)cc3)N2C1=O`, the composite z-score in test [1] was 0.207 (inactive); in test [2] it was -0.279. Besides, the z-score was 0.386 in test [3], -0.848 (inactive) in test [4], -0.205 (inactive) in test [5] and -0.456 (inactive) in test [6].

On to `COc1ccc([Si](C)(C)[C@H]2[C@H](CCO)O[C@@]3(C(=O)N(Cc4ccccc4)c4ccc(N5C(=O)c6cccc7cccc5c67)cc43)[C@@H]2C)cc1`, for which the composite z-score was 1.25 (inactive) in test [1] and 0.353 in test [2]. For the same compound, the z-score was -2.48 in test [3], 0.2 (inactive) in test [4], -1.01 (inactive) in test [5] and -0.207 (inactive) in test [6].

For `C=C[C@H](OC)[C@@H](OC(=O)Nc1ccc(SC)cc1)c1ccc(O)c(F)c1`, the composite z-score is 2.52 (inactive) in test [1] and 0.719 in test [2]. Further, the z-score in test [3] is 0.188; in test [4], -2.14 (inactive); in test [5] it was -1.07 (inactive); in test [6], -0.478 (inactive).
